In the library only some 2.4% were active in any assay of this set; here they are far more common.
Pol kappa inh – qHTS for Inhibitors of Polymerase Kappa; purified Pol kappa, fluorescent DNA synthesis assay, 10 min; AID 588579, 2011; Potency, µM (top dose mostly 107 µM), for the others: top-dose activity, negative = inhibition, most hits filed as inhibitors; hit rate 0.53% among 400,000; DNA polymerase kappa (Homo sapiens), Q9UBT6; also: % is scaled to controls: 0 for no effect and ±100 for the full control effect
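Fluorescent qHTS in 1536-well format: enzyme (10 nM) and compound sat 15 min at room temperature before 50 nM substrate (final) was added. Signal taken at 0 and 10 min; no-enzyme buffer wells were negative controls.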
Pol beta inh – qHTS Assay for Inhibitors of DNA Polymerase Beta; Pol beta primer extension/strand displacement, fluorescence kinetic; P06746; AID 485314, 2010; hit rate 1.3% among 340,000; Potency, µM (top dose mostly 114 µM), for inactives: at the highest dose activity change, negative = inhibition, most hits filed as inhibitors; also: % is scaled to controls: 0 for no effect and ±100 for the full control effect
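Enzyme-only controls used 10 nM Pol beta; buffer lacking enzyme served as negative control. Compound preincubated 15 min, then 50 nM substrate added; 0 and 10 min reads at room temperature.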
Pol iota inh – qHTS for Inhibitors of Polymerase Iota. Pol iota fluorescent replication assay, 10 min. Potency, µM (highest dose often 115 µM), inactives show top-dose activity, negative = inhibition, usual class: inhibitors. hit rate 1% among 390,000
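Fluorescent replication assay read twice, at 0 min and 10 min after adding 50 nM (final) substrate. Enzyme (10 nM) and compounds were first incubated 15 min at room temperature; enzyme-free buffer wells were negative controls.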
FEN1 inhibitor – qHTS Assay for the Inhibitors of Human Flap endonuclease 1 (FEN1). Recombinant FEN1 flap cleavage, fluorescence, 15 min. Potency, µM (doses to about 114 µM), without a hit: at the highest dose activity change, negative = inhibition, most hits filed as inhibitors. hit rate 0.35% among 390,000. AID 588795, 2011; also: % is scaled to controls: 0 for no effect and ±100 for the full control effect; nearly all actives have a fitted effect of over 65% in size
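FEN1 at 10 nM preincubated with compounds 15 min at room temperature, then flap DNA substrate added at 50 nM final. Signal read at 0 and 15 min; concentration-response fitted with four-parameter Hill equation.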
POLH inh – qHTS for Inhibitors of Polymerase Eta; DNA polymerase eta (Homo sapiens), Q9Y253; recombinant Pol eta, fluorescent DNA replication assay; Potency, µM (series often up to 114 µM), for inactives: at the top dose activity change, negative = inhibition, hits mostly inhibitors; hit rate 1.2% among 390,000; AID 588591, 2011; also: % is scaled to controls: 0 for no effect and ±100 for the full control effect
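Pol eta (10 nM) was preincubated with compounds for 15 min at room temperature, after which fluorescent replication substrate (50 nM final) was added to start the reaction. Fluorescence was read kinetically at 0 and 10 min.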
PGK inhibitor – qHTS Assay to Find Inhibitors of Phosphoglycerate Kinase; AID 602233, 2012; Potency, µM (top dose mostly 57.5 µM), without a hit: at the highest dose activity change, negative = inhibition, most hits filed as inhibitors; hit rate 0.043% among 380,000; PGK/GAPDH coupled, Kinase-Glo luminescence, 60 min; also: % is scaled to controls: 0 for no effect and ±100 for the full control effect; nearly all actives have a fitted effect of over 60% in size
Target sequence (P07378 whole entry, looked up): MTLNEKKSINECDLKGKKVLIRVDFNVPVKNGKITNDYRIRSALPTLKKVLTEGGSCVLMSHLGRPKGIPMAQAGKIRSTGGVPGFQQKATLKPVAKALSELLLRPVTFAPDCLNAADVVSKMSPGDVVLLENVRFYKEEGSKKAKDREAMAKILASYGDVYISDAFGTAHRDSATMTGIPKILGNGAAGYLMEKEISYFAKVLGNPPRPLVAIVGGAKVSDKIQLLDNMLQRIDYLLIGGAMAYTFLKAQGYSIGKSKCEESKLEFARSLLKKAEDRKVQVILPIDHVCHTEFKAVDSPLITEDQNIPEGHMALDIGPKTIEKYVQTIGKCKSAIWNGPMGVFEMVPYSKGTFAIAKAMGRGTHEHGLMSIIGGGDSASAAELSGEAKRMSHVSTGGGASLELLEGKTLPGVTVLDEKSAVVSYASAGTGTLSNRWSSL
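Luminescent ATP detection (Kinase-Glo Plus) follows a 60-minute room-temperature incubation, with wells lacking PGK as controls. Buffer: 100 mM TEA (pH 7.6), 5 mM MgCl2, 0.01% Tween-20. Coupling enzyme GAPDH (100 nM final) supplies unstable 1,3-BPG in-well.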
* marks the source's active call; other numbers are inactive results; i = inactive; ? = inconclusive; . = no result given; ! = not active in a repeat; [ ] = another dose, or the depositor's remark. Calls follow the shape of the dose curve; as a rule, active = well fitted curve in the direction sought with a large enough effect; inconclusive = small, poorly fitted or top-dose-only effect, or another doubt; inactive = no such curve, though single readings can be large; an effect the other way counts as inactive or inconclusive. Potency is read from the fitted curve at half-maximal effect.

SMILES | Pol kappa inh | Pol beta inh | Pol iota inh | FEN1 inhibitor | POLH inh | PGK inhibitor
CC1=Nc2ccccc2/C1=C/c1c(N)n2c(S(=O)(=O)CC(C)C)nsc2nc1=O | -31% | ? | 19% | -28% | 40µM* | -11%
O=C(O)Cc1c[nH]c2ccccc12 | -8% | . | 6% | 2% | -11% | 6%
CCOC(=O)Cc1cn2c(=O)cc(CSCC(=O)Nc3ccc(C)c(C)c3)nc2s1 | -20% | ? | ? | 36% | 89µM* | i
COC(=O)C1=C(O)/C(=C\c2ccc(CNC(=O)C(=O)Nc3ccc(C)c(C)c3)o2)N=C1C | -26% | ? | ? | -5% | 22µM* | 1%
O=C(c1ccc2c(=O)n(CC3CCCO3)c(=S)[nH]c2c1)N1CCN(C(=O)c2ccco2)CC1 (configuration not stated) | 4% | . | -8% | -5% | . | .
COc1ccccc1NS(=O)(=O)c1cc(NC(=O)CNC(=O)c2ccc(C)s2)ccc1Cl | -28% | 19% | 79µM* | 45µM* | ? | -2%
O=C(COc1cccc(Cl)c1)N1CCC(c2nc3ccccc3s2)CC1 | -8% | -16% | 20% | -19% | -16% | -6%
O=C(OCC(=O)N1N=C(c2ccc(Cl)cc2)CC1c1ccco1)c1cccnc1 (configuration not stated) | 45µM* | . | ? | ? | 28µM* | -2%
COc1ccc(NC2CCCN(C(=O)c3cccc(C)n3)C2)cc1OC (configuration not stated) | ? | 3% | 50µM* | 1% | -2% | 1%
O=C(CSc1nnc2ccccn12)NC(=O)c1ccccc1Cl | ? | . | 28µM* | 18% | 40µM* | -20%
Cc1nc2scc(-c3ccc(C(C)(C)C)cc3)c2c(=O)n1N | -25% | 2% | ? | -9% | 89µM* | -8%
CCC(=O)c1ccc(OCC(=O)N2CCCC2)c(OC)c1 | 5% | 22µM* | 5% | 2% | -11% | 1%
O=C(COC(=O)C1CCCCC1C(=O)N1CCc2ccccc21)NCc1ccco1 (configuration not stated) | ? | 32µM* | ? | 5% | 25µM* | -6%
Cc1[nH][nH]c(=O)c1C(c1c(C)[nH][nH]c1=O)c1cn(Cc2ccc(Cl)c(Cl)c2)c2ccccc12 | -2% | 1% | 2.5µM* | -18% | ? | -9%
c1ccc(-c2csc3ncnc(NCCCN4CCOCC4)c23)cc1 | 3% | 4% | 16% | 9% | -5% | 5%
Oc1ccc2ccc(Cl)cc2c1 | -30% | . | -18% | -2% | -9% | -10%
COc1ccc(C(=O)Nc2cccc(/C=C(\CCC(=O)O)c3nc4ccccc4s3)c2)cc1 | ? | ? | ? | ? | 56µM* | -21%
CC(Cc1ccc(O)c(O)c1)C(C)Cc1ccc(O)c(O)c1 (configuration not stated) | 10µM* | . | 45µM* | ? | 28µM* | -3%
O=C(Nc1ccc(-n2nncc2-c2ccco2)cc1)c1cc2ccccc2oc1=O | 5.6µM* | 28µM* | 11µM* | -22% | 89µM* | 4%
CCOc1ccc2[nH]c(C(=O)N/N=C/c3cc(OC)c(OC)c(OC)c3)cc2c1 | -30% | 13µM* | -15% | -2% | ? | i
Cc1ccc(-n2[nH]c(C)c(C=Nc3cc(C)ccn3)c2=O)cc1 | -25% | 16% | 0% | -12% | -6% | -11%
CC1=NN(Cc2ccccc2)C(=O)C1 | -17% | 43% | 3.2µM* | ? | -12% | i
O=c1[nH]c(CN2CCc3ccccc32)nc2scc(-c3cccs3)c12 | -19% | 40µM* | -8% | -18% | -4% | -4%
CC(=O)c1cccc(NC(=O)Cn2cc(C(=O)c3cccc(Cl)c3)c(=O)c3ccc(C)nc32)c1 | -7% | 15% | 89µM* | -20% | -1% | 3%
CN(C)c1ccc(/C=C/c2c(F)cnc3ccccc23)cc1 | -9% | . | 16% | ? | . | .
SMILES | Pol kappa inh | Pol beta inh | Pol iota inh | FEN1 inhibitor | POLH inh | PGK inhibitor
C=C1C=C(C(F)(F)F)n2ncc(C(=O)NCc3ccc(F)cc3)c2N1 | -17% | . | 14% | -17% | . | .
COc1ccc(OC)c(-c2nnc3n2N=C(c2ccc(OC)c(OC4CCCC4)c2)CS3)c1 | -26% | . | -8% | 3% | -19% | -10%
COc1ccc(CC(=O)O)cc1O | -6% | 15% | -35% | -10% | -4% | i
COc1ccc(/C=N/NC(=O)c2ccc3nc[nH]c3c2)cc1OC | ? | 16µM* | 13µM* | -13% | -15% | -3%
Cc1c(C(=O)OCC(C)C)[nH]c2c1C(=O)CC(c1ccco1)C2 (configuration not stated) | -27% | 25µM* | ? | 4% | 32µM* | 0%
CC1=C(c2ccc(C(C)C)cc2)S(=O)(=O)NC1=NCCCN1CCN(c2ccccc2F)CC1 | -7% | -14% | 19% | -5% | -5% | -9%
Cc1ccc(C(=O)Nc2ccc(O)c(C(=O)O)c2)o1 | -31% | ? | 9% | -9% | 14µM* | -18%
Nc1ccc(Cc2ccc(N)c(C(=O)O)c2)cc1C(=O)O | 0% | -12% | -19% | 4% | 3% | i
NN=C1c2cc(S(=O)(=O)NCCO)ccc2-c2ccc(S(=O)(=O)NCCO)cc21 | -14% | . | 3% | -4% | . | .
COc1ccc(OC)c(NC(=O)C2Cc3ccccc3CN2S(=O)(=O)c2ccc(F)cc2)c1 (configuration not stated) | -4% | -29% | 5% | 8% | . | .
CC[C@H](C)NC(=O)c1ccc(Cn2c(=S)[nH]c3c([nH]c4ccc(OC)cc43)c2=O)cc1 | 1% | ? | ? | 5% | 18µM* | -17%
CCN(CC)CCOCCOC(=O)C(CC)(CC)c1ccccc1 (tested in a mixture with another compound) | -12%[60.1 µM] | . | . | . | . | .
